Results from PubChem BioAssay (NCATS).
Inconclusive results are not listed. The source made the active and inactive calls. Calls come from the whole dose curve; as a rule, active = well fitted curve in the direction sought with a large enough effect; inconclusive = small, poorly fitted or top-dose-only effect, or another doubt; inactive = no such curve, though single readings can be large; an effect the other way counts as inactive or inconclusive.

Legend:
[1] = Cell Viability - LYMP2-005 (AID 967); conditions: LYMP2-005 lymphoblastoid cell viability; series mostly up to 92.2 µM; note: potency is the fitted concentration of half-maximal effect
Outline: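 Acute cytotoxicity is scored as a concentration-dependent drop in intracellular ATP in human lymphoblastoid LYMP2-005 cells after 24 h compound treatment. ATP is quantified by luciferase luminescence, and AC50 is derived by Hill-equation modelling.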

[2] = Cell Viability - LYMP2-009 (AID 968); conditions: LYMP2-009 lymphoblastoid cell viability; series mostly up to 92.2 µM; note: nearly all actives have a fitted effect of over 55% in size; note: potency is the fitted concentration of half-maximal effect
[3] = Cell Viability - LYMP2-006 (AID 978); conditions: LYMP2-006 lymphoblastoid cell viability, qHTS; series mostly up to 92.2 µM; note: nearly all actives have a fitted effect of over 60% in size; note: potency is the fitted concentration of half-maximal effect
Outline: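 Cells are seeded at 2500 per well and rested 5 hr at 37 C. Compounds are added across a concentration series for 24 hr at 37 C, after which ATP is quantified by luciferase luminescence.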

[4] = Cell Viability - LYMP2-010 (AID 981); conditions: LYMP2-010 lymphoblastoid cell viability, qHTS; series mostly up to 92.2 µM; note: nearly all actives have a fitted effect of over 55% in size; note: potency is the fitted concentration of half-maximal effect
Outline: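 Steps: seed 2500 LYMP2-010 cells per well; incubate 5 hr at 37 C; add compound; incubate 24 hr at 37 C; add CellTiter-Glo, wait 30 min at room temperature; read luminescence. Concentration-response fitted to Hill equation for AC50.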

[5] = Cell Viability - LYMP2-012 (AID 982); conditions: LYMP2-012 lymphoblastoid cell viability qHTS; series mostly up to 92.2 µM;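 note: cellular ATP by luciferase luminescence where a drop means cytotoxicity; cells exposed to compound for one day before reading; nearly all actives have a fitted effect of over 55% in size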; note: potency is the fitted concentration of half-maximal effect
[6] = Cell Viability - LYMP2-018 (AID 985); conditions: LYMP2-018 lymphoblastoid cells, viability (qHTS); series mostly up to 92.2 µM; note: nearly all actives have a fitted effect of over 50% in size; note: potency is the fitted concentration of half-maximal effect
Outline: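 Seed 2500 lymphoblastoid cells per well, incubate 5 hr at 37 C, add compound and incubate 24 hr at 37 C, add CellTiter-Glo, wait 30 min at room temperature, then read luminescence.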

[7] = Cell Viability - LYMP2-020 (AID 986); conditions: series mostly up to 92.2 µM; note: nearly all actives have a fitted effect of over 55% in size; note: potency is the fitted concentration of half-maximal effect
Outline: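 Seed 2500 cells per well and incubate 5 hr at 37 C. Add compounds at a concentration series and incubate 24 hr at 37 C. Add CellTiter-Glo, wait 30 min at RT, read luminescence, and fit a Hill curve for AC50.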

[8] = Cell Viability - LYMP2-011 (AID 969); conditions: LYMP2-011 lymphoblastoid cells viability; series mostly up to 92.2 µM; note: nearly all actives have a fitted effect of over 60% in size
Outline: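 In this qHTS cytotoxicity format, compounds are tested across concentrations on human lymphoblastoid cells in complete medium for 24 hours at 37 C. Viability is taken as cellular ATP measured by luciferase luminescence.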

[9] = Cell Viability - LYMP2-013 (AID 970); conditions: LYMP2-013 lymphoblastoid cells viability; series mostly up to 92.2 µM; note: nearly all actives have a fitted effect of over 55% in size
Outline: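 Cytotoxicity is scored as a concentration-dependent drop in intracellular ATP in human lymphoblastoid cells after 24 hr compound exposure at 37 C. ATP is quantified by luciferase luminescence, and AC50 values come from Hill-equation modeling.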

[10] = Cell Viability - LYMP2-015 (AID 971); conditions: LYMP2-015 lymphoblastoid cell viability; series mostly up to 92.2 µM; note: nearly all actives have a fitted effect of over 55% in size
Outline: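 Cells are seeded at 2500 per well and incubated 5 hr at 37 C. Compounds are added across a concentration series for 24 hr at 37 C. CellTiter-Glo is added, and luminescence is read after 30 min at room temperature.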

[11] = Cell Viability - LYMP2-017 (AID 972); conditions: LYMP2-017 lymphoblastoid cell viability; series mostly up to 92.2 µM; note: nearly all actives have a fitted effect of over 55% in size
Outline: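 Cytotoxicity is scored as a concentration-dependent drop in cellular ATP in a human lymphoblastoid line after 24 hr treatment at 37 C. Values are AC50s from Hill-equation modelling.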

[12] = Cell Viability - LYMP2-019 (AID 973); conditions: LYMP2-019 lymphoblastoid cell line viability; series mostly up to 92.2 µM; note: nearly all actives have a fitted effect of over 55% in size
Outline: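 Cytotoxicity is scored as a concentration-dependent drop in cellular ATP after cells (2500/well) receive compound for 24 hr at 37 C. Tetraoctylammonium bromide serves as positive control.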

[13] = Cell Viability - LYMP2-021 (AID 974); conditions: LYMP2-021 lymphoblastoid cells viability; series mostly up to 92.2 µM
Outline: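 Loss of cellular ATP, measured with a luciferase-based CellTiter-Glo readout, serves as the toxicity signal in human lymphoblastoid cells treated for 24 hours at 37 C. Potency is reported as AC50 from a standard Hill model.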

[14] = Cell Viability - LYMP2-023 (AID 975); conditions: LYMP2-023 lymphoblastoid cell viability; series mostly up to 92.2 µM; note: nearly all actives have a fitted effect of over 55% in size
Outline: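 Steps: seed 2500 human lymphoblastoid cells per well, incubate 5 hr at 37 C, add compound for 24 hr at 37 C, add CellTiter-Glo, hold 30 min at room temperature, read luminescence. AC50 derived by Hill modelling.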

[15] = Cell Viability - LYMP2-025 (AID 976); conditions: LYMP2-025 lymphoblastoid cell viability; series mostly up to 92.2 µM
Outline: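 Acute cytotoxicity is scored as a concentration-dependent fall in intracellular ATP, measured by luciferase luminescence, in human lymphoblastoid LYMP2-025 cells exposed to compound for 24 hours at 37 C. AC50 values come from standard Hill fits.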

[16] = Cell Viability - LYMP2-002 (AID 977); conditions: LYMP2-002 lymphoblastoid cell viability, qHTS; series mostly up to 92.2 µM;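 note: compound exposure lasted 24 h at 37 °C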; note: potency is the fitted concentration of half-maximal effect
Outline: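 Human lymphoblastoid cells (2500/well) in complete medium were preincubated 5 hr at 37 C, then exposed to compounds for 24 hr at 37 C. Intracellular ATP was read by CellTiter-Glo luminescence; AC50 came from Hill-equation concentration-response fits.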

[17] = Cell Viability - LYMP2-007 (AID 979); conditions: LYMP2-007 lymphoblastoid cell viability; series mostly up to 92.2 µM;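 note: cells exposed to compound for 24 h before reading; nearly all actives have a fitted effect of over 60% in size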
Outline: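 Cells are seeded at 2500 per well and rested 5 hr. Compounds are then added over a concentration series for 24 hr at 37 C. CellTiter-Glo is added for 30 min at room temperature before luminescence reading.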

[18] = Cell Viability - LYMP2-008 (AID 980); conditions: LYMP2-008 lymphoblastoid cell viability, qHTS; series mostly up to 92.2 µM; note: nearly all actives have a fitted effect of over 60% in size
Outline: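 Cells seeded at 2500/well and rested 5 hr at 37 C; compounds added over a concentration range and incubated 24 hr at 37 C; CellTiter-Glo added, 30 min at room temperature; luminescence read and AC50 fitted with Hill model.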

[19] = Cell Viability - LYMP2-014 (AID 983); conditions: LYMP2-014 lymphoblastoid cells, viability qHTS; series mostly up to 92.2 µM; note: nearly all actives have a fitted effect of over 50% in size
Outline: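 Cells are plated at 2500/well and left 5 hr at 37 C. Compounds are added across a concentration range and incubated 24 hr at 37 C in complete medium. CellTiter-Glo is added, and luminescence is read after 30 min at room temperature.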

[20] = Cell Viability - LYMP2-016 (AID 984); conditions: LYMP2-016 lymphoblastoid cell viability, qHTS; series mostly up to 92.2 µM; note: nearly all actives have a fitted effect of over 55% in size
Outline: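 Cells were seeded at 2500 per well and rested 5 hr before a 24 hr compound exposure at 37 C. Viability was then gauged as cellular ATP by luciferase luminescence, with AC50 values fitted to the Hill equation.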

Measured: Potency

Nc1ncn([C@@H]2O[C@H](CO)[C@@H](O)[C@H]2O)c(=O)n1
active: [1] 12.6 µM | [2] 15.8 µM | [3] 15.8 µM | [4] 15.8 µM | [5] 15.8 µM | [6] 7.94 µM | [7] 10 µM

CCCCNC(=O)NS(=O)(=O)c1ccc(C)cc1
inactive: all assays above

NC(=O)N1c2ccccc2C=Cc2ccccc21
inactive: all assays above

COc1cc(Cc2cnc(N)nc2N)cc(OC)c1OC
inactive: all assays above

Nc1nc(N)c2nc(-c3ccccc3)c(N)nc2n1
not listed: [4] | [11] | [17]
inactive: all other assays above

COc1ccc(CN(CCN(C)C)c2ccccn2)cc1
inactive: all assays above

NC(=Nc1ccccc1)Nc1ccccc1
inactive: all assays above

CCCCOCCOCCOCc1cc2c(cc1CCC)OCO2
inactive: all assays above

O=c1[nH]c(=O)n([C@H]2C[C@H](O)[C@@H](CO)O2)cc1Br
inactive: all assays above

CN=C(NC#N)NCCSCc1nc[nH]c1C
inactive: all assays above

COC(=O)[C@H]1[C@H]2C[C@@H]3c4[nH]c5cc(OC)ccc5c4CCN3C[C@H]2C[C@@H](OC(=O)c2cc(OC)c(OC)c(OC)c2)[C@@H]1OC
active: [16] 79.4 µM | [6] 50.1 µM
inactive: [15]
